Reference: PubChem BioAssay AID1159580 (chemical genetic matrix, 2015)
“And” between values parts separate entries of the source, which are not always exact repeats. Equal entries are not always repeated. In all, about 5,500 compounds went through this assay and about 2,000 (36%) were called active. Roughly 18% stayed inconclusive and do not appear here. The list shows a part of the results. Unmarked numbers belong to inactive results. No stated cut-off is given here; in the data, active means normalized growth mostly below about 0.91 (no sharp cut-off); inconclusive means no clear call, values can overlap the other calls; inactive means mostly above about 0.92.

Assay: chemical genetic growth profiling, strain panel (AID 1159580);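 further: tested at 20 µM; growth read once vehicle control cultures reached saturation at 30 °C; 1 = growth at the plate median or of vehicle wells; lower values mean less growth of the strain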
Details: S. cerevisiae deletion strains, growth OD

CCCCCCc1ccc(O)cc1O
normalized growth (locus YAL013W, strain DEP1, active compounds read low): 0.677 (active) | normalized growth (locus YAL021C, strain ccr4, active compounds read low): 0.955 | normalized growth (locus YAL026C, strain drs2, active compounds read low): 0.747 (active) | normalized growth (locus YAL030W, strain snc1, active compounds read low): 0.961 | normalized growth (locus YBL061C, strain skt5, active compounds read low): 0.927 | normalized growth (locus YBR009C, strain hhf1, active compounds read low): 0.788 (active) | normalized growth (locus YBR021W, strain FUR4, active compounds read low): 0.977 | normalized growth (locus YBR023C, strain chs3, active compounds read low): 0.89 (active) | normalized growth (locus YBR171W, strain sec66, active compounds read low): 0.973 | normalized growth (locus YBR229C, strain ROT2, active compounds read low): 0.967 | normalized growth (locus YBR231C, strain swc5, active compounds read low): 0.865 (active) | normalized growth (locus YBR279W, strain paf1, active compounds read low): 0.968 | normalized growth (locus YCL011C, strain gbp2, active compounds read low): 0.896 (active) | normalized growth (locus YCL016C, strain dcc1, active compounds read low): 0.912 (active) | normalized growth (locus YCL029C, strain bik1, active compounds read low): 0.877 (active) | normalized growth (locus YCL061C, strain MRC1, active compounds read low): 0.906 (active) | normalized growth (locus YCL069W, strain vba3, active compounds read low): 0.972 | normalized growth (locus YCR088W, strain abp1, active compounds read low): 0.939 | normalized growth (locus YDL005C, strain med2, active compounds read low): 0.988 | normalized growth (locus YDL035C, strain GPR1, active compounds read low): 0.872 | normalized growth (locus YDL040C, strain nat1, active compounds read low): 0.973 | normalized growth (locus YDL074C, strain BRE1, active compounds read low): 0.786 | normalized growth (locus YDL101C, strain DUN1, active compounds read low): 0.95 | normalized growth (locus YDL185W, strain tfp1, active compounds read low): 0.956 | normalized growth (locus YDL192W, strain arf1, active compounds read low): 0.798 (active) | normalized growth (locus YDR001C, strain nth1, active compounds read low): 0.975 | normalized growth (locus YDR069C, strain doa4, active compounds read low): 0.939 | normalized growth (locus YDR101C, strain arx1, active compounds read low): 0.84 (active) | normalized growth (locus YDR137W, strain rgp1, active compounds read low): 0.608 (active) | normalized growth (locus YDR150W, strain NUM1, active compounds read low): 0.942 | normalized growth (locus YDR159W, strain sac3, active compounds read low): 0.525 (active) | normalized growth (locus YDR162C, strain NBP2, active compounds read low): 0.884 | normalized growth (locus YDR195W, strain ref2): 1.12 | normalized growth (locus YDR297W, strain sur2, active compounds read low): 0.948 | normalized growth (locus YDR318W, strain mcm21, active compounds read low): 0.794 (active) | normalized growth (locus YDR334W, strain swr1, active compounds read low): 0.988 | normalized growth (locus YDR335W, strain msn5, active compounds read low): 0.96 | normalized growth (locus YDR388W, active compounds read low): 0.868 (active) | normalized growth (locus YDR392W, strain spt3, active compounds read low): 0.283 (active) | normalized growth (locus YDR502C, strain sam2, active compounds read low): 0.814 (active) | normalized growth (locus YEL003W, strain gim4, active compounds read low): 0.911 (active) | normalized growth (locus YEL037C, strain rad23, active compounds read low): 0.976 | normalized growth (locus YEL061C, strain CIN8 (second series), active compounds read low): 0.983 | normalized growth (locus YEL061C, strain CIN8, active compounds read low): 0.943 | normalized growth (locus YER015W, strain faa2, active compounds read low): 0.978 | normalized growth (locus YER016W, strain bim1, active compounds read low): 1.05 | normalized growth (locus YER110C, active compounds read low): 0.987 | normalized growth (locus YER111C, strain swi4, active compounds read low): 0.976 | normalized growth (locus YER155C, strain BEM2 (second series), active compounds read low): 0.642 (active) | normalized growth (locus YER155C, strain BEM2, active compounds read low): 0.875 (active) | normalized growth (locus YER167W, strain BCK2, active compounds read low): 0.923 | normalized growth (locus YFR010W, strain ubp6, active compounds read low): 0.971 | normalized growth (locus YGL078C, strain dbp3, active compounds read low): 0.885 (active) | normalized growth (locus YGL086W, strain mad1, active compounds read low): 0.783 (active) | normalized growth (locus YGL167C, strain pmr1, active compounds read low): 0.981 | normalized growth (locus YGL173C, strain kem1, active compounds read low): 0.883 (active) | normalized growth (locus YGL227W, strain vid30, active compounds read low): 0.977 | normalized growth (locus YGL240W, strain doc1, active compounds read low): 0.899 | normalized growth (locus YGL248W, strain PDE1, active compounds read low): 0.868 (active) | normalized growth (locus YGL253W, strain hxk2, active compounds read low): 0.893 (active) | normalized growth (locus YGR078C, strain PAC10, active compounds read low): 0.882 | normalized growth (locus YGR135W, strain pre9, active compounds read low): 0.85 (active) | normalized growth (locus YGR252W, strain gcn5, active compounds read low): 0.752 (active) | normalized growth (locus YHR013C, strain ard1, active compounds read low): 0.822 (active) | normalized growth (locus YHR027C, strain rpn1, active compounds read low): 0.966 | normalized growth (locus YHR030C, strain SLT2, active compounds read low): 0.804 (active) | normalized growth (locus YHR079C, strain IRE1 (second series), active compounds read low): 0.832 (active) | normalized growth (locus YHR079C, strain IRE1, active compounds read low): 0.862 | normalized growth (locus YHR094C, strain hxt1, active compounds read low): 0.964 | normalized growth (locus YHR129C, strain ARP1, active compounds read low): 0.949 | normalized growth (locus YHR142W, strain chs7, active compounds read low): 0.838 (active) | normalized growth (locus YHR200W, strain rpn10, active compounds read low): 0.903 (active) | normalized growth (locus YIL066C, strain RNR3, active compounds read low): 0.967 | normalized growth (locus YIL073C, strain SPO22, active compounds read low): 0.811 | normalized growth (locus YIL125W, strain kgd1, active compounds read low): 0.88 (active) | normalized growth (locus YIR030C, strain dcg1, active compounds read low): 0.917 (active) | normalized growth (locus YJL092W, strain hpr5, active compounds read low): 0.943 | normalized growth (locus YJL095W, strain BCK1 (second series), active compounds read low): 0.887 (active) | normalized growth (locus YJL095W, strain BCK1, active compounds read low): 0.737 (active) and 0.818 (active) | normalized growth (locus YJL115W, strain asf1, active compounds read low): 0.993 | normalized growth (locus YJL129C, strain trk1, active compounds read low): 0.85 (active) | normalized growth (locus YJL134W, strain LCB3, active compounds read low): 0.96 | normalized growth (locus YJL154C, strain vps35, active compounds read low): 0.993 | normalized growth (locus YJL164C, strain tpk1, active compounds read low): 0.841 (active) | normalized growth (locus YJL166W, strain qcr8, active compounds read low): 0.85 (active) | normalized growth (locus YJL168C, strain set2, active compounds read low): 0.947 | normalized growth (locus YJL187C, strain SWE1 (second series), active compounds read low): 0.931
